From PubChem BioAssay
A selection: hits, their analogues and other compounds. The true share with any hit is near 22%.
CHX counter: Cycloheximide Counterscreen for Small Molecule Inhibitors of Shiga Toxin. cell reporter, cycloheximide protein synthesis inhibition counterscreen. AID 2314, 2010. max response, %. 12% of 300,000 active; in the data active = max response mostly above about 13%, no sharp cut-off; inactive = mostly below about 14%; also: read at 38.3 µM for the half of the compounds with a filed dose
Pf growth 96h: Primary qHTS for delayed death inhibitors of the malarial parasite plastid, 96 hour incubation. P. falciparum luciferase reporter growth, 96 h. Potency, µM (doses to about 28.7 µM), hits mostly inhibitors. 6.9% of 320,000 active. AID 504834, 2011
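Plates of compound plus infected erythrocytes (2% hematocrit, 0.05% parasitemia final) incubate 96 hours, 37 C, 5% CO2. Detection reagent added; reduced luminescence from the parasites' luciferase reporter flags inhibition.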
LmPK inh: qHTS Assay for Inhibitors of Leishmania Mexicana Pyruvate Kinase (LmPK); 0.37% of 290,000 active; purified LmPK, Kinase-Glo ATP luminescence, 1 h; Potency, µM (doses to about 57.5 µM), hits mostly inhibitors; AID 1721, 2009; Q27686
Target sequence (Q27686 whole entry, looked up): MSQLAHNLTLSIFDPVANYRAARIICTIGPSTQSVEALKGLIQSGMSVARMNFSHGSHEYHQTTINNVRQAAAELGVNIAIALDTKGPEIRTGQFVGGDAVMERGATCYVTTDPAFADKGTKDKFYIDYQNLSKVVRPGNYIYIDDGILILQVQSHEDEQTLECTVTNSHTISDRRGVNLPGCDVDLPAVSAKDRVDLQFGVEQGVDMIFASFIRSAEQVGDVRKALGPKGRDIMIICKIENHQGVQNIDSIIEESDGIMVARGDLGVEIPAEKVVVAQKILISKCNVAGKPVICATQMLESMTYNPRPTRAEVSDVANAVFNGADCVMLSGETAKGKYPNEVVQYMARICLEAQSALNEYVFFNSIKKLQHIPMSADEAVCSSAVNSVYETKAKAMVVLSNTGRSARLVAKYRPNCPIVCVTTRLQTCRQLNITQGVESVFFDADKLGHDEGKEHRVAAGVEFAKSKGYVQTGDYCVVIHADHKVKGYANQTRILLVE
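ATP generated from ADP (0.1 mM) and PEP (0.5 mM) by 0.1 nM LmPK over 1 h at room temperature (pH 7.2 imidazole buffer) was detected by coupled luciferase luminescence. Values were normalized to uninhibited and no-enzyme wells.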
Shiga inhibitor: A qHTS for Small Molecule Inhibitors of Shiga Toxin | inhibition, % at 38.7 µM | AID 2315, 2010 | 9.2% of 290,000 active | Vero cells, Shiga toxin protein synthesis inhibition reporter; in the data active = inhibition mostly above about 28%, no sharp cut-off; inactive = mostly below about 43%
Pf growth 48h: Primary qHTS for delayed death inhibitors of the malarial parasite plastid, 48 hour incubation | 5.9% of 310,000 active | AID 504832, 2011 | P. falciparum luciferase growth in erythrocytes, 48 h | Potency, µM (titrated, usually from 28.7 µM), usual class: inhibitors
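Cell-based growth assay: transgenic P. falciparum expressing firefly luciferase, cultured in red cells within RPMI 1640 containing 0.5% w/v Albumax, 24 mM bicarbonate and gentamycin. A drop in luciferase activity indicates inhibition.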
A number is an active result; i = inactive; ? = inconclusive; nt = not tested or not shown; [ ] = another dose, or the depositor's remark. Unless noted, calls follow the shape of the dose curve; as a rule, active = well fitted inhibition curve with a large enough effect; inconclusive = small, poorly fitted or top-dose-only effect, or another doubt; inactive = no such curve, though single readings can be large or run the other way.

SMILES	CHX counter	Pf growth 96h	LmPK inh	Shiga inhibitor	Pf growth 48h
COc1ccccc1/C=C(\C#N)C(=O)c1cccn1C	i	i	i	i	nt
COc1cccc(N(C(=O)c2snc(C(N)=O)c2N)C(C(=O)NCC2CCCO2)c2ccc3ncccc3c2)c1 (configuration not stated)	i	i	i	i	?
[Cl-].[Cl-].[Hg+2]	nt	2.4µM	nt	nt	2.1µM
C/C(=N/O)c1cccc(N2Cc3ccccc3C2)c1	17.9	?	i	50.7	13.1µM
COc1ccc(/C(N)=N/OC(=O)Cc2cccs2)cc1	44	i	i	113	i
O=C(CCc1ccccc1)NNC(=O)c1ccccc1Cl	i	2.94µM	i	nt	?
COc1ccc(NC(=O)N2CCC(c3ccccc3)C2)c(OC)c1 (configuration not stated)	i	i	i	i	nt
COc1ccc(-c2nc(N3CCN(S(=O)(=O)c4ccccc4)CC3)c3ccccc3n2)cc1	i	nt	nt	i	nt
Cc1ccc(NC(=O)c2cccc3c2C(=O)N(C2CCCCC2)C3)cc1	i	11.7µM	i	i	i
COc1cccc2c(=O)n(CC(=O)NCCc3ccccc3)ccc12	i	3.3µM	i	i	1.9µM
O=C(COn1nnc2ccccc21)NCC1CCCCC1	28.4	i	i	i	i
O=C(CSCc1cc(=O)n2nc(C3CC3)sc2n1)Nc1ccc(F)cc1	i	?	i	i	i
NC(=O)c1ccccc1	i	i	i	i	i
O=C(CN1CCCc2ccccc21)NCCc1ccc(Cl)cc1	i	?	i	i	i
Cc1ccc(NC(=S)c2ccc(N(C)C)cc2)cc1	53	i	i	78	i
C[C@H](N[C@@H](C)COc1ccccc1)[C@H](O)c1ccc(O)cc1	nt	i	nt	nt	i
O=C(c1cc(-c2ccc3c(c2)OCO3)on1)N1CCN(c2ccc(F)cc2)CC1	i	i	i	i	i
COC(=O)C1CCN(C(=O)CSc2nc3ccc(OC)cc3[nH]2)CC1	i	i	i	i	i
Cc1ccc2c(c1)CC(C)N2S(=O)(=O)c1nnc(NC(=O)CC(C)C)s1 (configuration not stated)	i	i	i	i	?
CCOc1ccc(-n2c(N)c(C(=O)N3CCN(C)CC3)sc2=S)cc1	i	?	i	i	i
COCCCNC(=O)COc1ccc(Br)cc1Cl	38	?	i	88	i
CC1(C)CC(NC(=S)NCc2ccc3c(c2)OCO3)CC(C)(C)N1	i	i	i	i	?
COc1ccccc1-c1cnn2c(NC3CCCC3)cc(C)nc12	38	?	i	125	i
Cc1ccc2nc(NC(=O)C3CCCN(S(=O)(=O)c4cccc5nsnc45)C3)sc2c1 (configuration not stated)	25	?	i	i	10µM
COc1ccc(C2C(C(C)=O)=C(O)C(=O)N2c2ccc(Br)cn2)cc1 (configuration not stated)	i	4.1µM	i	i	?
SMILES	CHX counter	Pf growth 96h	LmPK inh	Shiga inhibitor	Pf growth 48h
C[C@@H](C(=O)Nc1cccnc1)n1c(=O)[nH]c2ccccc2c1=O	i	?	i	i	12µM
CN(C)c1ccc(NC(=O)c2ccc(Cn3cc([N+](=O)[O-])cn3)cc2)cc1	50	i	i	108	i
C/C(=N\n1cnnc1)c1ccccc1	i	i	i	i	i
C#CCOCCOCCOCCNc1nc(N2CCN(C(=O)[C@H]([C@@H](C)CC)n3cc(CCCCN)nn3)CC2)nc(N2CCN(C(=O)[C@H](CCCCN)n3cc(CCC(=O)O)nn3)CC2)n1	nt	i	nt	nt	i
COc1ccc(OC)c(NC2c3ccccc3C(=O)N2Cc2ccc3c(c2)OCO3)c1 (configuration not stated)	i	?	i	i	nt
Cc1ccc(C(=O)NCC(C)(C)O)cc1	i	?	i	i	?
COC(=O)c1ccc(C23CC4(C2)[C@H](CN(Cc2ccc(-c5ccccc5)cc2)[C@@H]4c2ccccc2)C3c2ccc(C(F)(F)F)cc2)cc1 (some centres not stated)	i	?	i	i	?
O=[N+]([O-])c1ccc(/C=C/C2=NN(c3ccccc3)C(c3ccco3)C2)cc1 (configuration not stated)	15	i	i	i	i
Nc1cc(Cl)ccc1C(=O)OCC(=O)N1CCCC1	17.3	i	i	i	i
CC1OC(Nc2ccc(N=Nc3ccccc3)cc2)C(O)C(O)C1O (configuration not stated)	37	i	i	118	i
C#CCOc1c(/C=C\c2nc(O)c([N+](=O)[O-])c(=O)[nH]2)cc(Br)cc1OC	i	?	i	nt	5.22µM
